CHX counter = Cycloheximide Counterscreen for Small Molecule Inhibitors of Shiga Toxin. max response, %. cell reporter, cycloheximide protein synthesis inhibition counterscreen. 300,000 compounds, 12% hits; in the data active = max response mostly above about 13%, no sharp cut-off; inactive = mostly below about 14%; note: read at 38.3 µM for the half of the compounds with a filed dose; 0% is about no effect
Pf growth 96h = Primary qHTS for delayed death inhibitors of the malarial parasite plastid, 96 hour incubation; 320,000 compounds, 6.9% hits; Potency, µM (highest dose often 28.7 µM), without a hit: at the highest dose activity change, negative = inhibition, usual class: inhibitors; P. falciparum luciferase reporter growth, 96 h; note: potency is the fitted concentration of half-maximal effect; % is set by controls: 0 for no effect and ±100 for the full control effect
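Cell-based qHTS: luciferase-tagged P. falciparum in erythrocytes (2% hematocrit, 0.05% parasitemia final) incubated with compounds for 96 hours, 37 C, 5% CO2; luciferase detection reagent then added and luminescence measured.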
Pf growth 48h = Primary qHTS for delayed death inhibitors of the malarial parasite plastid, 48 hour incubation | P. falciparum luciferase growth in erythrocytes, 48 h | Potency, µM (top dose mostly 28.7 µM), for the others: top-dose activity change, negative = inhibition, usual class: inhibitors | 310,000 compounds, 5.9% hits | AID 504832, 2011; note: potency is the fitted concentration of half-maximal effect; % is set by controls: 0 for no effect and ±100 for the full control effect
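Here the parasites carry a stable luciferase gene and grow inside erythrocytes in Albumax-based RPMI medium with compound for one erythrocytic cycle. Activity is scored as loss of luminescent signal.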
HCV inh = qHTS Assay for Inhibitors of Hepatitis C Virus (HCV). 340,000 compounds, 3.4% hits. Huh7.5.1 HCVcc-Cre infection, luciferase reporter, 44 h. AID 651820, 2012. Potency, µM (series often up to 41.8 µM), without a hit: at the top dose activity change, negative = inhibition, most hits filed as inhibitors; note: potency is the fitted concentration of half-maximal effect; % is set by controls: 0 for no effect and ±100 for the full control effect
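Infectious HCV cell culture screen: compound-treated cells (1,000/well, pre-plated 4 h) are infected with HCVcc-Cre at roughly 0.5 moi and grown 44 h. Infection is quantified by luciferase signal after 15 min substrate incubation at room temperature.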
Shiga inhibitor = A qHTS for Small Molecule Inhibitors of Shiga Toxin; 290,000 compounds, 9.2% hits; Vero cells, Shiga toxin protein synthesis inhibition reporter; inhibition, % at 38.7 µM; AID 2315, 2010; in the data active = inhibition mostly above about 28%, no sharp cut-off; inactive = mostly below about 43%; note: 0% is about no effect
HCMV inh = qHTS Assay for inhibitors of the human cytomegalovirus (HCMV); HFF cells, HCMV-luciferase reporter, 72 h; stronger effect = lower value; activity change, negative = inhibition, % at 57.5 µM; 410,000 compounds, 4.5% hits; in the data active = activity change below about -60%; inconclusive = no clear call, values can overlap the other calls; inactive = above about -39%; note: % is set by controls: 0 for no effect and ±100 for the full control effect
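Cell-based, HFFs, 1000 cells/well, 16 h 37C; cpds in DMSO + HCMV-luc, MOI 1 PFU/cell; 72 h 37C; OneGlo luminescence after 5 min RT; norm. to buffer vs Salinomycin 10uM.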
Starred values were filed as active, the others as inactive; ? = inconclusive; · = no result shown; + = active, no number; ! = not active in a repeat; [ ] = dose if it differs, or a comment. Rows were chosen to be rich in hits. Some 21% of all compounds tested hit in one or more screens of this group. Unless noted, calls come from the whole dose curve; as a rule, active = well fitted inhibition curve with a large enough effect; inconclusive = small, poorly fitted or top-dose-only effect, or another doubt; inactive = no such curve, though single readings can be large or run the other way.

SMILES	CHX counter	Pf growth 96h	Pf growth 48h	HCV inh	Shiga inhibitor	HCMV inh
CCCNCc1nnc(-c2ccccc2Cl)o1	7	25%	28%	13%	32	4
O=C1CCC(c2ccccc2)N1c1ccccc1 (stereo not drawn)	·	·	·	12%	·	-22
COc1ccc(-c2cn3nc(SCC(=O)NCC4CCCO4)ccc3n2)cc1 (stereo not drawn)	26*	8%	18%	-7%	61*	61
Cc1ccc(C(=O)Nc2nc3ccc(S(C)(=O)=O)cc3s2)cc1C	-2	32%	·	?	-5	27
COc1ccc(CNC(=O)CN2C(=O)CSc3ccc(S(=O)(=O)N(C)C)cc32)cc1	·	·	·	·	·	4
COc1ccc(C(=O)NC(=S)Nc2cccc(S(=O)(=O)N3CCOCC3)c2)cc1	-3	-2%	0%	14µM*	1	-32
O=C(N/N=C/c1ccc(O)cc1)c1cc(-c2ccccc2)nc2ccccc12	34*	1%	16%	-14%	65*	-76*
Cc1ccc(-n2ncc(C(=O)NCC3CCN(C4CCCC4)C3)c2C2CCN(C(=O)OC(C)(C)C)CC2)cc1 (stereo not drawn)	-7	?	?	-24%	-5	?
O=C(Nc1nnc(-c2ccco2)o1)c1ccc(S(=O)(=O)N2CCCC2)cc1	7	?	12µM*	2%	30	-36
O=C(NCCN1CCCC1)c1ccc2c(c1)N(Cc1ccc(F)cc1)C(=O)c1ccccc1S2=O (stereo not drawn)	-6	?	12µM*	-6%	-5	-9
Cn1cc([N+](=O)[O-])c(C(=O)Nc2ccn(Cc3c(F)c(F)cc(F)c3F)n2)n1	4	·	26%	?	-6	-92*
C#CCn1cc(Cl)cc(C(=O)Nc2ccccc2)c1=O	17*	0%	25%	?	2	-26
CCCCC(=O)Nc1ccc(C(=O)OC2CCCCC2)cc1	32	·	10µM*	?	52	-96*
O=C(O)c1cc(Oc2ccc([N+](=O)[O-])cc2)cc(Oc2ccc([N+](=O)[O-])cc2)c1	-7	·	·	·	-8	·
O=C(/C=C/NNC(=O)c1ccccc1O)c1ccccc1	32*	-29%	19%	20%	·	-25
CCC(C)NC(=O)c1cnn(-c2ccc(Cl)cc2)c1C1CCN(C(=O)OC(C)(C)C)CC1 (stereo not drawn)	·	·	·	·	·	-7
CC(C)CC(=O)Nc1cc2nn(-c3ccccc3)nc2cc1Cl	74*	113%	·	2%	115*	20
CC(C)c1nc2cc(C(=O)N3CCNC(=O)C3c3ccc(F)cc3)ccc2o1 (stereo not drawn)	11	?	?	?	7	-37
O=C(CCc1ccccc1)Nc1ccnn1C1CCN(C/C=C/c2ccccc2)CC1	-1	3%	-17%	-21%	-6	-10
COc1ccc2nc(SCC(=O)N3CCCCCC3)c(C#N)cc2c1	15*	-16%	?	6.3µM*	87*	18
CSc1ccc(CCNC(=O)c2ccc(-n3c(C)cc4c3CCCC4)cc2)cc1	·	·	·	·	·	-98*
N=c1c2c(n(Cc3ccc(F)cc3)c3c1CCC3)CCCC2	2	15%	?	-25%	-2	-100*
O=C(NCCO)/C(=C/c1ccc2c(c1)OCO2)NC(=O)c1ccc(Br)cc1	41*	-18%	-15%	-6%	74*	-6
O=C(NCc1ccc(Cl)cc1)C(=O)NCC(c1ccco1)S(=O)(=O)c1cccs1 (stereo not drawn)	·	·	·	·	·	-3
COc1ccc(CNC(=O)Nc2nnc([C@H]3C[C@H](O)[C@@H](CO)O3)s2)cc1	·	·	·	·	·	-97*
SMILES	CHX counter	Pf growth 96h	Pf growth 48h	HCV inh	Shiga inhibitor	HCMV inh
COc1ccc(-c2noc(CCN3C(=O)c4ccccc4C3=O)n2)cc1OC	-2	38%	13%	-4%	-3	19
COc1ccc(NC(=O)c2cnc(SC)nc2)cc1	32*	136%	32%	-13%	41	93
Cc1ccc(C(=O)CCC(=O)OCC(=O)NNC(=O)c2ccc([N+](=O)[O-])cc2)cc1	·	0%	-5%	9%	·	-5
CCc1ccc2nc(N(CCCN(C)C)C(=O)c3ccc(S(=O)(=O)N4CCCC4)cc3)sc2c1	1	?	?	?	-4	-36
Cc1cccc(C(=O)O/N=C(\N)Cc2cccc3ccccc23)c1	-1	?	3.3µM*	-4%	-6	·
CSc1ccc(CNC(=O)Cc2ccc(NC(=O)C3=C(C)OCCS3)cc2)cc1	24*	?	125%	?	55*	-4
Cc1ccc(N(C(=O)CCC(=O)Nc2cc(C)on2)C(C(=O)NC2CCCC2)c2ccccc2)cc1 (stereo not drawn)	7	2%	12µM*	?	-10	-33
O=C(N/C(=C\c1ccco1)C(=O)N1CCOCC1)c1ccccc1Cl	-5	?	10%	-1%	-16	3
Cn1c(CCNC(=O)c2cccs2)nnc1SCC(=O)N1CCN(c2ccccc2)CC1	-2	·	?	1%	-6	·
Cc1ccccc1C(=O)N1CCN(c2ccc(NC(=O)c3ccc([N+](=O)[O-])o3)cc2)CC1	1	-9%	?	?	3	-98*
Cc1ccc(-c2nc3sc(CCNC(=O)c4ccc(C)c(C)c4)c(C)n3n2)cc1	·	·	·	·	·	19
O=C1CN(S(=O)(=O)c2cc(C(=O)O)ccc2Cl)c2ccccc2N1	-4	1%	10%	11%	-6	26
COc1ccc(/C=C2\NC(=O)C(C=NCc3ccccc3)=C2O)cc1	10	-3%	?	10%	28	13
COCCCNC(=O)c1cc(C)nn1-c1ccccc1	3	-5%	-2%	4%	-5	66
Cc1cc(C(=O)COC(=O)c2ccc([N+](=O)[O-])o2)c(C)n1CC1CCCO1 (stereo not drawn)	49*	2%	47%	4%	123*	-25
O=C(CSc1nc2ccccc2nc1N1CCCCC1)Nc1ccc(F)cc1	10	-5%	?	?	6	-31
CCN1CCN(Cc2ccc(NC(=O)Nc3ccccc3Cl)cc2)CC1	47*	0%	-2%	-11%	97*	64

From PubChem BioAssay
